# Experimental data: PubChem BioAssay (Tox21)
# Inconclusive results are not listed. A call without a number means that no potency is given here. The source made the active and inactive calls. The call rests on the fitted dose curve; in most records, active means well fitted cell-killing curve with a large enough effect in the repeat runs; inconclusive means weak or mixed curves, or effect the other way; inactive means flat fitted curve, though single readings scatter.
# Assay: qHTS assay to identify small molecule agonists of the androgen receptor (AR) signaling pathway in the presence of an antagonist - cell viability counter screen (AID 1259379); further: nearly all actives have a fitted effect of over 25% in size
# Settings: MDA-kb2 viability, CellTiter-Fluor, 16 h; series mostly up to 92.4 µM
# From the text: National Center for Advancing Translational Sciences [NCATS]
# NIH Chemical Genomics Center [NCGC]
# U.S. Environmental Protection Agency [EPA]
# National Institutes of Environmental Health Sciences [NIEHS]
# National Toxicology Program [NTP]
# U.S. Food and Drug Administration [FDA]
# Androgen receptor (AR) is an important member of nuclear receptor family. Its signaling plays a critical role in AR-dependent prostate cancer and other androgen related diseases. Considerable attention has been given in the past decades to develop methods to study and screen for the environmental chemicals that have the potential to interfere with metabolic homeostasis, reproduction, developmental and behavioral functions. Therefore AR binding assay for screening against androgen agonists and antagonists can be used to identify potential endocrine disruptors.
# MDA-kb2 cells (from ATCC, deposited by Wilson et al.) are human breast carcinoma cells that were stably transfected with a luciferase reporter gene under control of the MMTV promoter that contains response elements for both androgen receptor (AR) and glucocorticoid receptor (GR). This particular screening for measuring luciferase reporter gene activity using MDA-kb2 cells against Tox21 10K library compounds is a confirmation study on agonist mode screening in the presence of AR-antagonist compound (Nilutamide) at 3.0uM final concentration. The cytotoxicity of the compounds was tested in parallel by measuring the cell viability using CellTiter-Fluor assay system (Promega, Madison, WI) in the same wells.
# Tox21 Assay Protocol Summary:
# MDA-kb2 cells (cells cultured without CO2) were dispensed at 3,000 cells/well in 4uL of culture medium into white wall/solid-bottom 1536-well plates (Corning Life Sciences, Corning, NY) using a Multidrop Combi (Thermo Fisher Scientific Inc., Waltham, MA) dispenser. The assay plates were incubated at 37C and 0% CO2 for 5hr. One uL of 3.0uM (final concentration) Nilutamide or assay buffer was added using two separate tips of Flying Reagent Dispenser (FRD, Aurora Discovery, San Diego, CA). Then 23nL of compounds dissolved in DMSO at 15 concentrations and positive controls were transferred to the assay plates using a Pintool station (Wako, San Diego, CA). The assay plates were incubated at 37C and 0% CO2 for 16 hr. After 15hr incubation at 37C, 1uL/well CellTiter-Fluor reagent (Promega Corporation) was added to each well of the assay plates using FRD. After 1hr incubation at 37C and 0% CO2, the fluorescence signal was measured using a ViewLux plate reader (PerkinElmer, Shelton, CT).
row,SMILES,Potency
1,CN(C)C(=O)Oc1cccc([N+](C)(C)C)c1,inactive
2,CC1CCC(CO)CC1 (stereo not given),inactive
3,NO,inactive
4,COc1ccnc(CS(=O)c2nc3cc(OC(F)F)ccc3[nH]2)c1OC (stereo not given),inactive
5,CC(=O)c1ccccc1[N+](=O)[O-],inactive
6,CC(CC=O)CC(C)(C)C (stereo not given),inactive
7,COc1cccc(OC)c1C(=O)N[C@@H]1C(=O)N2[C@@H]1SC(C)(C)[C@@H]2C(=O)O,inactive
8,CC(C)[C@H]1CC[C@@H](C)CC1=O,inactive
9,CN(C)CCCCCCN(C)C,inactive
10,CN1C(C)(C)CC(O)CC1(C)C,inactive
11,CC1OC1C1CCC2(C)OC2C1 (stereo not given),inactive
12,C[C@@H]1CCC[C@H](C)N1,inactive
13,CC(C)NNC(=O)c1ccncc1,inactive
14,NC(=O)N[C@@H](CCC(=O)O)C(=O)O,inactive
15,Cc1ccc(C(=O)c2ccccc2)cc1,inactive
16,CC1=NS(=O)(=O)c2cc(Cl)ccc2N1,inactive
17,COc1cc(C)nc(-n2nc(C)cc2OC)n1,inactive
18,CC(C)(C#N)Nc1nc(Cl)nc(NC2CC2)n1,inactive
19,Cc1nc(C2CCCCC2)c(-c2ccc(S(N)(=O)=O)c(F)c2)o1,inactive
20,CC(=O)Nc1ccc(OCC(O)CNC(C)C)cc1 (stereo not given),inactive

row,SMILES,Potency
1,CC(C(=O)O)c1cccc(Oc2ccccc2)c1 (stereo not given),inactive
2,CCCOC(=O)CC,inactive
3,Nc1ccccn1,inactive
4,CC(=O)O[C@@]12CO[C@@H]1C[C@H](O)[C@@]1(C)C(=O)[C@H](O)C3=C(C)[C@@H](OC(=O)[C@H](O)[C@@H](NC(=O)OC(C)(C)C)c4ccccc4)C[C@@](O)([C@@H](OC(=O)c4ccccc4)[C@H]21)C3(C)C,inactive
5,C=C(C)C(=O)OCC1CCCO1 (stereo not given),inactive
6,CC(=O)N1C[C@H](O)C[C@H]1C(=O)O,inactive
7,O=Cc1cccc(Br)c1,inactive
8,COC(=O)C1=C(C)NC(C)=C(C(=O)OC(C)C)C1c1cccc2nonc12 (stereo not given),inactive
9,C[N+](C)(CCOc1ccccc1)Cc1cccs1,inactive
10,C=CCCC(=O)O,inactive
11,CCOC(=O)c1cnc2c(cnn2CC)c1NN=C(C)C,inactive
12,Clc1cc(Cl)cc(Cl)c1,inactive
13,O=C(c1ccccc1O)c1ccccc1O,inactive
14,CCOc1ccc2nc(S(N)(=O)=O)sc2c1,inactive
15,N[C@@H](CCC(=O)O)C(=O)O,inactive
16,CCN(C=O)CC,inactive
17,CCC(C)(CN(C)C)OC(=O)c1ccccc1 (stereo not given),inactive
18,Cc1ncc(COP(=O)(O)O)c(C=O)c1O,inactive
19,CCOc1ccccc1OCC,inactive
20,O=C(CO)[C@@H](O)[C@H](O)[C@H](O)CO,inactive
